The record followed here is PMC5540273 (PLoS ONE, 2017).

Test systems include MST4; MTOR; MUSK; MYLK2; MYLK4; MYLK; MYO3A; MYO3B; NDR2; NEK10; NEK11; NEK1; NEK2; NEK3; NEK4; NEK5; NEK6.
Holding throughout (settings): concentration: 1 μM, replicates: in singlicate; n = 1
Another experiment has as its system T1, MST2.
T1 construct: gene STK3

The next experiment has as its system T2, MST3.
T2 construct: gene STK24

The next experiment has as its system T3, NDR1.
T3 construct: gene STK38
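Further: KINOMEscan kinase panel screen.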

In the case of `Cc1cccc(-c2nc(Nc3ccncc3)c3ccccc3n2)n1` [GW855857], the “%Inh” value in the experiment with MST2 is given as 0%; in the experiment on MST3 it was 3%; in the experiment with MST4, 0%; in the experiment with MTOR it was 50%; with MUSK it was 17%; in the experiment with MYLK2, 7%. Also, the “%Inh” value worked out at 7% in the experiment with MYLK4; 12% in the experiment with MYLK; 0% with MYO3A; 17% in the experiment with MYO3B; 8% in the experiment on NDR1; 6% with NDR2. For the same molecule, the “%Inh” value in the experiment on NEK10 is listed as 0%; in the experiment with NEK11, 0%; in the experiment with NEK1, 0%; with NEK2, 0%; in the experiment with NEK3 it was 30%; in the experiment on NEK4, 0%. The results for the “%Inh” value with NEK5 and in the experiment with NEK6 were 10% and 21%, respectively.

`COc1cccc(NC(=O)NC2CCN(c3ccnc(Nc4ccc(F)cc4)n3)C2)c1` (centres unmarked) [GSK1379721]: the “%Inh” value is 17% in the experiment on MST2; 0% in the experiment on MST3; 0% in the experiment with MST4; 19% in the experiment on MTOR; 0% in the experiment on MUSK; 1% with MYLK2. Also, the “%Inh” value came out at 6% in the experiment with MYLK4; 0% in the experiment with MYLK; 25% with MYO3A; 6% in the experiment with MYO3B; 9% in the experiment on NDR1; 27% with NDR2. The “%Inh” value was 0% in the experiment with NEK10; 2% in the experiment on NEK11; 0% in the experiment with NEK1; 1% with NEK2; 6% in the experiment on NEK3; 0% in the experiment with NEK4. The figures for the “%Inh” value in the experiment on NEK5 and in the experiment on NEK6 were 29% and 0%, respectively.

Take `COc1cccc(-c2cc(-c3c[nH]nc3-c3ccccn3)ccn2)c1` [GW680338]: the “%Inh” value in the experiment on MST2 is recorded as 0%; in the experiment on MST3, 0%; in the experiment with MST4, 30%; with MTOR, 33%; in the experiment on MUSK, 0%; in the experiment with MYLK2, 0%. In addition, the “%Inh” value in the experiment on MYLK4 is 9%; with MYLK, 0%; in the experiment on MYO3A it was 8%; with MYO3B, 3%; in the experiment on NDR1 it was 16%; with NDR2, 19%. Besides, the “%Inh” value with NEK10 is on record as 4%; in the experiment on NEK11 it was 0%; in the experiment on NEK1, 0%; with NEK2, 0%; in the experiment on NEK3, 5%; in the experiment with NEK4, 13%. The “%Inh” value is recorded as 14% in the experiment with NEK5 and 0% in the experiment with NEK6.

In the case of `NC(=O)c1nnc2ccccc2c1N`, the “%Inh” value with MST2 turned out to be 65%; in the experiment with MST3, 0%; in the experiment with MST4, 15%; with MTOR it was 10%; in the experiment on MUSK it was 10%; in the experiment on MYLK2, 0%. Further, the “%Inh” value in the experiment with MYLK4 is 78%; in the experiment with MYLK it was 37%; in the experiment on MYO3A, 9%; with MYO3B, 5%; with NDR1 it was 20%; in the experiment with NDR2, 0%. Further, the “%Inh” value is 85% in the experiment with NEK10; 0% in the experiment on NEK11; 0% in the experiment with NEK1; 16% in the experiment on NEK2; 31% in the experiment on NEK3; 4% in the experiment with NEK4. Moreover, the “%Inh” value was 3% in the experiment with NEK5 and 10% in the experiment on NEK6.

Turning to `COc1ccccc1-c1ccc2c(NC(=O)C3CC3)n[nH]c2n1` [SB-711239], the “%Inh” value with MST2 was 0%; in the experiment on MST3, 0%; with MST4, 0%; in the experiment on MTOR, 30%; in the experiment with MUSK, 0%; in the experiment on MYLK2, 23%. Further, the “%Inh” value turned out to be 0% in the experiment with MYLK4; 12% in the experiment on MYLK; 0% in the experiment with MYO3A; 0% in the experiment with MYO3B; 8% with NDR1; 0% in the experiment on NDR2. Further, the “%Inh” value in the experiment on NEK10 is on record as 11%; in the experiment on NEK11, 33%; in the experiment on NEK1, 0%; in the experiment with NEK2, 22%; in the experiment with NEK3, 0%; with NEK4, 6%. Further, the “%Inh” value in the experiment on NEK5 is 0%; in the experiment on NEK6, 4%.

Consider `Cn1ccc2ncnc(Oc3ccc(Nc4nc5ccccc5[nH]4)cc3)c21`, for which the “%Inh” value was found to be 5% in the experiment with MST2; 0% with MST3; 0% in the experiment on MST4; 0% with MTOR; 21% in the experiment on MUSK; 0% with MYLK2. For the same molecule, the “%Inh” value with MYLK4 came out at 0%; in the experiment with MYLK, 0%; with MYO3A, 0%; in the experiment on MYO3B, 0%; with NDR1 it was 0%; in the experiment with NDR2 it was 10%. Moreover, the “%Inh” value in the experiment with NEK10 came to 0%; in the experiment on NEK11, 0%; with NEK1 it was 0%; in the experiment with NEK2 it was 0%; in the experiment on NEK3, 0%; in the experiment with NEK4 it was 99.9%. Moreover, the “%Inh” value with NEK5 and in the experiment on NEK6 was 0% throughout.

Turning to `Cl.Oc1ccc(-c2nc(-c3ccccc3)[nH]c2-c2ccncc2)cc1` [SB-428218], the “%Inh” value is given as 0% with MST2; 0% in the experiment on MST3; 0% in the experiment with MST4; 32% in the experiment on MTOR; 0% with MUSK; 0% in the experiment on MYLK2. Also, the “%Inh” value with MYLK4 was 17%; in the experiment on MYLK, 22%; with MYO3A, 46%; with MYO3B, 0%; in the experiment with NDR1, 12%; in the experiment on NDR2, 5%. For the same molecule, the “%Inh” value with NEK10 was found to be 9%; in the experiment with NEK11, 24%; in the experiment on NEK1 it was 0%; in the experiment on NEK2, 3%; with NEK3, 15%; in the experiment with NEK4, 29%. Besides, the “%Inh” value with NEK5 is 6%; in the experiment on NEK6 it was 0%.

On to `Cc1nnc(-c2ccc3occ(-c4ccc(S(C)=O)cc4)c3c2)[nH]1` (centres unmarked), for which the “%Inh” value in the experiment with MST2 is given as 0%; with MST3, 11%; in the experiment on MST4, 0%; in the experiment on MTOR, 10%; in the experiment on MUSK, 16%; in the experiment with MYLK2, 4%. The “%Inh” value in the experiment with MYLK4 stood at 7%; with MYLK it was 11%; in the experiment on MYO3A it was 0%; with MYO3B, 2%; in the experiment on NDR1, 1%; in the experiment with NDR2, 0%. The “%Inh” value is recorded as 0% in the experiment with NEK10; 0% in the experiment with NEK11; 0% in the experiment on NEK1; 11% in the experiment on NEK2; 11% with NEK3; 0% with NEK4. Further, the “%Inh” value was 1% in the experiment with NEK5 and 8% in the experiment with NEK6.

Regarding `Cc1cccc(-c2cc(Nc3ccncc3)c3ccccc3n2)n1` [GSK223675], the “%Inh” value with MST2 turned out to be 6%; with MST3, 5%; in the experiment on MST4, 0%; in the experiment on MTOR, 7%; in the experiment with MUSK it was 1%; in the experiment on MYLK2 it was 0%. The “%Inh” value in the experiment with MYLK4 came to 0%; in the experiment with MYLK it was 15%; with MYO3A, 17%; in the experiment on MYO3B it was 0%; in the experiment on NDR1 it was 0%; in the experiment on NDR2, 0%. Also, the “%Inh” value in the experiment on NEK10 is on record as 0%; with NEK11 it was 0%; in the experiment on NEK1 it was 0%; in the experiment with NEK2 it was 0%; with NEK3 it was 17%; in the experiment with NEK4 it was 0%. In addition, the “%Inh” value in the experiment with NEK5 and with NEK6 was 0% each time.

On to `Cc1cccc(-c2nc(Nc3cccc(C(N)=O)c3)c3ccccc3n2)n1` [GW876019], for which the “%Inh” value in the experiment on MST2 is 20%; with MST3, 0%; in the experiment on MST4 it was 0%; in the experiment on MTOR, 35%; in the experiment on MUSK it was 0%; in the experiment with MYLK2, 0%. The “%Inh” value in the experiment on MYLK4 is 0%; in the experiment with MYLK it was 28%; in the experiment on MYO3A, 11%; in the experiment with MYO3B, 20%; with NDR1 it was 9%; in the experiment with NDR2 it was 0%. The “%Inh” value is 12% with NEK10; 0% with NEK11; 6% with NEK1; 0% in the experiment on NEK2; 28% with NEK3; 0% in the experiment on NEK4. Also, the “%Inh” value amounted to 12% in the experiment with NEK5 and 0% in the experiment on NEK6.
